JMJD2A Tudor – blocks the human JMJD2A Tudor domain; O75164; AlphaScreen JMJD2A-Tudor / H3K4me3 peptide binding; Potency, µM (series often up to 114 µM), for inactives: top-dose activity change, negative = inhibition, most hits filed as inhibitors; 390,000 tested, 4.4% active; AID 504339; also: % is scaled to controls: 0 for no effect and ±100 for the full control effect; nearly all actives have a fitted effect of over 50% in size
HP1b binding inh – blocks HP1-beta chromodomain binding to methylated histone tails | P83916 | AlphaScreen HP1-beta / biotin-H3K9me3 peptide binding | Potency, µM (titrated, usually from 114 µM), without a hit: top-dose activity change, negative = inhibition, usual class: inhibitors | 390,000 tested, 0.56% active | AID 540317; also: nearly all actives have a fitted effect of over 70% in size
Target sequence (P83916 whole entry, looked up): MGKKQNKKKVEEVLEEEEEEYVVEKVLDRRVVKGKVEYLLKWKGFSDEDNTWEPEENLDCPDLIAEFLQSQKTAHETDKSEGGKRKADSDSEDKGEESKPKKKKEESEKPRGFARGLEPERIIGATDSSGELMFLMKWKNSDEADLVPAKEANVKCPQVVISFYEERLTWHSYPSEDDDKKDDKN
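AlphaScreen: HP1-beta (50 nM) preformed 30 min with biotin-H3(1-18)K9me3 peptide (50 nM) in PBS pH 7.4, 0.01% Tween-20. Compound added for 30 min at RT, then streptavidin donor/nickel chelate acceptor beads (10 ug/mL) for 30 min.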
G9a inh – blocks human histone lysine methyltransferase G9a | Q96KQ7 | AID 504332 | Potency, µM (doses to about 102 µM), inactives show top-dose activity, negative = inhibition, usual class: inhibitors | 350,000 tested, 8.8% active | G9a H3K9 monomethylation, AlphaScreen, 2 h; also: % is scaled to controls: 0 for no effect and ±100 for the full control effect; nearly all actives have a fitted effect of over 75% in size
Target sequence (Q96KQ7 913-1193 limits assumed): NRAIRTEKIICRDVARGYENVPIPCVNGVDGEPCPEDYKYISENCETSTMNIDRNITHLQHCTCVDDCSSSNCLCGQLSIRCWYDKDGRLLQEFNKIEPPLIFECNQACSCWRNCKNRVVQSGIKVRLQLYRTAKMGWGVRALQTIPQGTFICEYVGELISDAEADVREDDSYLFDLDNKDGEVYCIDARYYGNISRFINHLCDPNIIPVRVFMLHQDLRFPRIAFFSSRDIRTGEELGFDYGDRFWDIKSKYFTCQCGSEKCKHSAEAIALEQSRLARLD
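Compounds were preincubated with 20 nM G9a for 15 min, after which biotinylated H3K9 peptide (500 nM) and SAM (20 uM) started a 2 h room-temperature reaction. Monomethylated product was quantified by antibody-based AlphaScreen chemiluminescence.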
BAZ2B inh – blocks human BAZ2B; Q9UIF8; AlphaScreen BAZ2B-H3K14Ac peptide displacement; Potency, µM (top dose mostly 114 µM), inactives show top-dose activity change, negative = inhibition, most hits filed as inhibitors; 360,000 tested, 4.4% active; AID 504333; also: % is scaled to controls: 0 for no effect and ±100 for the full control effect; nearly all actives have a fitted effect of over 60% in size
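Multi-concentration screen (max 110 uM) measuring displacement of acetylated histone H3 peptide from BAZ2B by AlphaScreen, using 50 nM protein, 50 nM peptide and 10 ug/mL streptavidin donor plus Ni-chelate acceptor beads.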
VDR inh – vitamin D3 receptor (human) inhibition; P11473; VDR-SRC2-3 peptide fluorescence polarization, 2 h; Potency, µM, inactives show max response, negative = inhibition, actives largely listed as inhibitors; 400,000 tested, 0.93% active; also: % is scaled to controls: 0 for no effect and ±100 for the full control effect
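The screen uses fluorescence polarization to detect compounds that interfere with recruitment of the SRC2-3 coactivator peptide to VDR; plates are read after 2 h at room temperature.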
PLK1 PBD block – blocks phosphopeptide binding to human PLK1 polo-box domain; P53350; Plk1 PBD binding of FITC phosphopeptide, fluorescence polarization; Potency, µM, inactives show max response, negative = inhibition, actives largely listed as inhibitors; 360,000 tested, 2.8% active; AID 720504; also: series mostly up to about 57 µM; % is scaled to controls: 0 for no effect and ±100 for the full control effect; nearly all actives have a fitted effect of over 65% in size
VDR inh confirm – confirmation of human vitamin D receptor inhibitors; Potency, µM, usual class: inhibitors; shares compounds with VDR inh; VDR-coactivator inhibition assay, qHTS confirmation; 840 tested, 89% active; AID 602199
VDR FP – confirmation of human VDR-coactivator binding inhibitors, fluorescein label | Potency, µM (top dose mostly 57.1 µM), for the others: at the highest dose activity change, negative = inhibition, hits mostly inhibitors | 840 tested, 48% active | VDR-coactivator binding, fluorescein fluorescence polarization | shares compounds with VDR inh
VDR bla – VDR (human) inhibition, cell-based beta-lactamase validation | Potency, µM (titrated, usually from 46.1 µM), for the others: top-dose activity change, negative = inhibition, hits mostly inhibitors | shares compounds with VDR inh | VDR beta-lactamase reporter cells, FRET ratio; cells co-treated with VDR agonist LG190178 | 840 tested, 23% active; also: % is scaled to controls: 0 for no effect and ±100 for the full control effect
VDR cytotox – counter-screen for vitamin D receptor inhibitors: cytotoxicity; shares compounds with VDR inh; cytotoxicity counter-screen, cell viability, qHTS; Potency, µM (doses to about 48.3 µM), for the others: top-dose activity change, negative = cytotoxicity, usual class: cytotoxic; 840 tested, 18% active; AID 602204;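 also: plate controls were DMSO for no effect and high-concentration cycloheximide for full effect; nearly all actives have a fitted effect of over 75% in size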
The depositor's hits bear a star; ? = inconclusive; nt = not tested or not shown; [ ] = another dose, or the depositor's remark. Most compounds without a hit are left out; they make up all but 11% or so of the library. Calls follow the shape of the dose curve; as a rule, active = well fitted curve in the direction sought with a large enough effect; inconclusive = small, poorly fitted or top-dose-only effect, or another doubt; inactive = no such curve, though single readings can be large; an effect the other way counts as inactive or inconclusive. Potency is read from the fitted curve at half-maximal effect.

SMILES	JMJD2A Tudor	HP1b binding inh	G9a inh	BAZ2B inh	VDR inh	PLK1 PBD block	VDR inh confirm	VDR FP	VDR bla	VDR cytotox
[O-]/[N+](=C/c1ccc(F)cc1)c1ccc(Cl)cc1	-23.0%	4.5%	11.2µM*	-33.1%	31.6µM*	?	23.8*	?	-12.8%	6.2%
COCCCNC(=O)c1ccc2c3c(onc13)-c1ccccc1C2=O	50.1µM*	?	nt	20µM*	35.5µM*	5.32µM*	3.77*	?	?	?
N/C(=N\OC(=O)c1ccc(Cl)cc1[N+](=O)[O-])c1ccccn1	?	13.5%	nt	-13.2%	-9.8%	-10.0%	nt	nt	nt	nt
CN(C(=O)CSc1nc2ncccc2o1)c1ccc(F)cc1	-4.3%	46.1%	-3.9%[59 µM]	-3.6%	10.5%	nt	nt	nt	nt	nt
CC(C)N(CCC(=O)c1ccc2ccccc2c1)Cc1ccccc1	50.1µM*	-27.9%	1.68µM*	16.7%	5.01µM*	3.36µM*	15*	7.08µM*	?	?
CCS(=O)(=O)c1ccc2oc(Nc3ccc(C(C)C)cc3)nc2c1	?	15.8µM*	1.78µM*	-35.3%	39.8µM*	2.67µM*	8.44*	3.98µM*	-11.0%	20.5%
CCOC(=O)c1c(C2COc3ccccc3O2)csc1NC(=O)c1ccco1 (stereo not drawn)	31.6µM*	17.8µM*	1.58µM*	?	?	2.51µM*	?	2.24µM*	-25.0%	-4.3%
O=[N+]([O-])c1cc(Cl)cc(/C=N/n2cnnc2)c1O	-20.4%	-4.0%	-10.8%	nt	-8.0%	-16.4%	nt	nt	nt	nt
Cc1cccc(/C=C/C(=O)c2ccc([N+](=O)[O-])o2)c1	-31.9%	17.2%	-16.9%[2.33 µM]	?	8.91µM*	?	1.12*	1.26µM*	5.17µM*	?
CCOc1ccc(CCNC(=O)COC(=O)COc2ccc(C#N)cc2)cc1OCC	-9.8%	14.7%	1.5%[12.7 µM]	4.5%	17.3%	-2.3%	nt	nt	nt	nt
c1cn2cc(-c3ccc4c(c3)OCO4)nc2s1	-27.4%	?	20.0%[2.33 µM]	?	20µM*	23.8µM*	?	?	21.7%	-28.9%
Cc1ccc2nc(-c3ccco3)c(CC3CCCCC3)n2c1	nt	nt	nt	nt	nt	-18.1%	nt	nt	nt	nt
Cc1cc(C)nc(SCc2ccc(C(=O)N/N=C/c3ccc(C(=O)O)cc3)cc2)n1	-12.0%	8.1%	-0.7%	-22.5%	-12.9%	-19.5%	nt	nt	nt	nt
Cc1[nH]n(-c2ncc(-c3ccc(Cl)cc3)s2)c(=O)c1C(c1ccc(Cl)cc1)C(C#N)C#N (stereo not drawn)	56.2µM*	?	?	?	50.1µM*	9.47µM*	8.44*	7.94µM*	14.1%	-6.3%
O=[N+]([O-])c1ccc(C2=Nn3c(Cn4nnc5ccccc54)nnc3SC2)cc1	56.2µM*	?	nt	-37.3%	?	5.32µM*	?	8.91µM*	-1.3%	?
CC(C)(C)c1cc(=O)n(-c2ccccc2)[nH]1	-11.1%	24.2%	44.7µM*	?	10µM*	-8.4%	8.91*	8.91µM*	-1.2%	3.3%
Cc1cc(C)n2nc(C(=O)NC3CCCc4ccccc43)nc2n1 (stereo not drawn)	-11.4%	-16.3%	3.6%	-9.1%	-9.9%	?	nt	nt	nt	nt
CC(C)c1ccc(CNC(=O)C(=O)NCC2CCCO2)cc1 (stereo not drawn)	-8.1%	35.4%	-0.5%	-17.9%	-20.6%	-8.3%	nt	nt	nt	nt
Cc1cc(N2CCOCC2)ccc1/C=C\[N+](=O)[O-]	-13.8%	-9.3%	6.31µM*	?	28.2µM*	13.4µM*	6.7*	43.0%	?	16.4µM*
CC1=NOC(=O)/C1=C\c1ccc(-c2cc(Cl)ccc2Cl)o1	?	?	?	?	20µM*	0.597µM*	2.99*	?	?	?
CCS(=O)(=O)c1ncc(Cl)c(C(=O)N2CCN(c3cccc(Cl)c3)CC2)n1	-30.6%	8.2%	12.6µM*	-10.9%	8.91µM*	nt	2.82*	2.82µM*	2.91µM*	9.47µM*
O=C1/C(=C/c2ccccn2)COc2ccccc21	-3.7%	24.0%	-47.6%	-33.7%	?	-15.0%	12.6*	22.4µM*	?	-18.6%
Cc1cc(SCC(=O)Nc2ccccc2)nc(C)n1	8.7%	36.4%	-5.1%[59 µM]	-6.3%	11.4%	-0.9%	nt	nt	nt	nt
O=C(CSc1nnc(-c2ccccc2)o1)N1CCCc2ccccc21	17.1%	42.1%	8.5%[59 µM]	6.5%	-7.5%	nt	nt	nt	nt	nt
CC1CCC(NC(=O)C(NS(=O)(=O)c2ccc(Br)cc2)C(C)C)CC1 (stereo not drawn)	nt	nt	nt	nt	nt	-9.0%	nt	nt	nt	nt
SMILES	JMJD2A Tudor	HP1b binding inh	G9a inh	BAZ2B inh	VDR inh	PLK1 PBD block	VDR inh confirm	VDR FP	VDR bla	VDR cytotox
Cc1ccccc1/C=C/C(=O)c1ccc([N+](=O)[O-])o1	?	?	-8.5%[2.33 µM]	35.5µM*	7.94µM*	?	5.97*	3.16µM*	8.2µM*	20.6µM*
Cc1ccc(-c2nc3ccc([N+](=O)[O-])cc3[nH]2)cc1	-33.3%	13.1%	?	-34.6%	-11.7%	-8.2%	nt	nt	nt	nt
CSc1ccc(/C=C(\C(=O)O)c2ccc(S(=O)(=O)N3CCCCC3)s2)cc1	?	20.2%	?	?	-5.5%	-28.5%	nt	nt	nt	nt
Cc1cc(C)cc(OCC(=O)Nc2nc3c(s2)CC(C(C)(C)C)CC3)c1 (stereo not drawn)	-8.3%	14.6%	-6.7%[59 µM]	-2.5%	13.2%	nt	nt	nt	nt	nt
Nc1c(N2CCCC2)cc(Cl)c2nonc12	?	-45.0%	4.47µM*	-23.0%	?	21.2µM*	5.01*	2.82µM*	2.7%	6.9%
Cc1ccsc1C1NC(=O)c2ccccc2N1 (stereo not drawn)	-17.2%	27.0%	?	-11.3%	-7.7%	-11.4%	nt	nt	nt	nt
O=C(CCOc1ccccc1)N(Cc1cccnc1)c1nc2ccc(F)cc2s1	-8.8%	13.4%	?	-10.0%	-9.8%	nt	nt	nt	nt	nt
CC(C)(C)C1C/C(=C/c2ccccn2)C(=O)/C(=C/c2ccccn2)C1 (stereo not drawn)	-10.3%[11.4 µM]	15.3%	?	?	?	?	2.51*	2µM*	1.03µM*	11.9µM*
Cc1ccc(-c2nc3ncccn3c2Nc2ccc3c(c2)OCCO3)o1	?	-19.2%	?	?	-5.3%	-14.2%	nt	nt	nt	nt

Bioassay records: PubChem, National Center for Advancing Translational Sciences (NCATS)
